Assay results published in PubChem BioAssay (NCATS).
Values joined by “and” are separate entries in the source; they are usually repeats but may differ in a detail not shown here. Equal values may be shown once. Inconclusive results are not listed. Active and inactive are the calls of the source. The call rests on the fitted dose curve; in most records, active means well fitted curve in the direction sought with a large enough effect; inconclusive means small, poorly fitted or top-dose-only effect, or another doubt; inactive means no such curve, though single readings can be large; an effect the other way counts as inactive or inconclusive.

Assays:
TAB165 = assay: qHTS profiling for inhibitors of Plasmodium falciparum proliferation (AID 504749); further: nearly all actives have a fitted effect of over 60% in size; further: potency means the concentration at half of the fitted maximal effect; details: P. falciparum in erythrocytes, SYBR Green DNA, 72 h; series mostly up to 28.7 µM
In short: (§1)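 Parasite proliferation within erythrocytes, 72 h exposure. Endpoint: SYBR Green I fluorescence after overnight lysis at room temperature. Controls: 0.29 uM artemisinin, DMSO.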

CRL-7250 [1] = assay: Cytotoxic Profiling of Annotated Libraries Using Quantitative High-Throughput Screening (AID 1296008); details: Five cell lines viability, CellTiter-Glo ATP luminescence, 48-72 h; max response: stronger effect = lower value; further: nearly all actives have a fitted effect of over 60% in size; further: potency means the concentration at half of the fitted maximal effect; on max response: on the % scale 0 is the no-effect control and ±100 the full control effect
In short: (§2)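 Compounds were pin-transferred onto cells and incubated 48 or 72 hr at 37 degree Celsius, 95% humidity. CellTiter-Glo was added, plates sat 10 min at room temperature, then ATP-coupled luminescence was imaged as the viability read-out.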

KB-3-1 = assay: as above; details: Five cell lines viability, CellTiter-Glo ATP luminescence, 48-72 h; max response: stronger effect = lower value
In short: as §2

NIH3T3 [2] = assay: as above; details: Five cell lines viability, CellTiter-Glo ATP luminescence, 48-72 h; max response: stronger effect = lower value
In short: as §2

MKL-1 = assay: qHTS assay to identify novel small-molecules to repurpose for Merkel cell carcinoma treatment (AID 1296009); details: MCC and control cell lines, CellTiter-Glo viability, 72 h; series mostly up to 46 µM; further: nearly all actives have a fitted effect of over 60% in size; further: potency means the concentration at half of the fitted maximal effect
In short: (§3)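 qHTS format: cells treated with library compounds in DMSO across 8 (NPC) or 11 (MIPE) concentrations. Readout after 72 hr at 37 degree celsius was CellTiter-Glo luminescence.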

MKL-2 = assay: as above; details: MCC and control cell lines, CellTiter-Glo viability, 72 h; series mostly up to 46 µM
In short: as §3

HEK293 = assay: Cytotoxic Profiling of Annotated Libraries Using Quantitative High-Throughput Screening (AID 1296008); details: Five cell lines viability, CellTiter-Glo ATP luminescence, 48-72 h; max response: stronger effect = lower value; further: nearly all actives have a fitted effect of over 60% in size; further: potency means the concentration at half of the fitted maximal effect; on max response: on the % scale 0 is the no-effect control and ±100 the full control effect
In short: as §2

HaCat [3] = assay: as above; details: Five cell lines viability, CellTiter-Glo ATP luminescence, 48-72 h; max response: stronger effect = lower value
In short: as §2

HACAT [4] = assay: qHTS assay to identify novel small-molecules to repurpose for Merkel cell carcinoma treatment (AID 1296009); details: MCC and control cell lines, CellTiter-Glo viability, 72 h; at 44.8 µM (top of the series) unless noted; further: nearly all actives have a fitted effect of over 60% in size; further: potency means the concentration at half of the fitted maximal effect
In short: as §3

MCC-13 = assay: as above; details: MCC and control cell lines, CellTiter-Glo viability, 72 h; series mostly up to 46 µM
In short: as §3

MCC-26 = assay: as above; details: MCC and control cell lines, CellTiter-Glo viability, 72 h; series mostly up to 46 µM
In short: as §3

WaGa = assay: as above; details: MCC and control cell lines, CellTiter-Glo viability, 72 h; series mostly up to 46 µM
In short: as §3

CAOV3 = assay: Primary qHTS to identify gynecologic anti-cancer compounds using libraries of approved drugs and bioactive compounds (AID 1345084); details: Gynecologic cancer cell panel viability, ATPlite luminescence, 48 h; series mostly up to 57.5 µM; further: on the % scale 0 is the no-effect control and ±100 the full control effect; nearly all actives have a fitted effect of over 55% in size
In short: (§4)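 Cell viability after 48 h drug treatment, ATPlite luminescence readout; five doses.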

CRL-7250 [5] = assay: qHTS assay to identify novel small-molecules to repurpose for Merkel cell carcinoma treatment (AID 1296009); details: MCC and control cell lines, CellTiter-Glo viability, 72 h; series mostly up to 44.8 µM; further: nearly all actives have a fitted effect of over 60% in size; further: potency means the concentration at half of the fitted maximal effect
In short: as §3

UISO = assay: as above; details: MCC and control cell lines, CellTiter-Glo viability, 72 h; series mostly up to 46 µM
In short: as §3

C33A = assay: Primary qHTS to identify gynecologic anti-cancer compounds using libraries of approved drugs and bioactive compounds (AID 1345084); details: Gynecologic cancer cell panel viability, ATPlite luminescence, 48 h; series mostly up to 57.5 µM; further: on the % scale 0 is the no-effect control and ±100 the full control effect; nearly all actives have a fitted effect of over 55% in size
In short: as §4

CASKI = assay: as above; details: Gynecologic cancer cell panel viability, ATPlite luminescence, 48 h; series mostly up to 57.5 µM
In short: as §4

W2 = assay: qHTS profiling for inhibitors of Plasmodium falciparum proliferation (AID 504749); further: nearly all actives have a fitted effect of over 60% in size; further: potency means the concentration at half of the fitted maximal effect; details: P. falciparum in erythrocytes, SYBR Green DNA, 72 h; series mostly up to 28.7 µM
In short: as §1

NIH3T3 [6] = assay: qHTS assay to identify novel small-molecules to repurpose for Merkel cell carcinoma treatment (AID 1296009); details: MCC and control cell lines, CellTiter-Glo viability, 72 h; at 44.8 µM (top of the series) unless noted; further: nearly all actives have a fitted effect of over 60% in size; further: potency means the concentration at half of the fitted maximal effect
In short: as §3

HEK293T = assay: as above; details: MCC and control cell lines, CellTiter-Glo viability, 72 h; at 44.8 µM (top of the series)
In short: as §3

c1ccc2c(c1)OCC(C1=NCCN1)O2 (centres undefined)
active: Potency (CRL-7250 [1]) 23.7 µM | Potency (NIH3T3 [2]) 15 µM | Potency (MKL-1) 26.6 µM | Potency (MKL-2) 5.96 µM
inactive: Potency (TAB165) | max response (KB-3-1) 29.1%

COc1ccc2c(c1OC)CN1CCc3cc4c(cc3C1C2)OCO4 (centres undefined)
active: Potency (HEK293) 9.44 µM and 935 nM | Potency (MKL-1) 11.9 µM | Potency (MKL-2) 20.9 µM | Potency (WaGa) 16.6 µM
inactive: max response (HaCat [3]) 1.37% | outcome (HaCat [3]) | max response (KB-3-1) -7.53% and -10% | max response (NIH3T3 [2]) -8.93% | outcome (HACAT [4]) | Potency (MCC-13) | Potency (MCC-26) | Potency (CAOV3)

CN(C)c1ccc(O)c2c1C[C@H]1C[C@H]3[C@H](N(C)C)C(=O)C(C(N)=O)=C(O)[C@@]3(O)C(=O)C1=C2O
inactive: outcome (CRL-7250 [5])

CCN(CC)C(=S)SSC(=S)N(CC)CC
inactive: outcome (CRL-7250 [5])

Cc1ccccc1C(OCCN(C)C)c1ccccc1 (centres undefined)
inactive: outcome (CRL-7250 [5])

CC(C)=CCOc1c2occc2cc2ccc(=O)oc12
inactive: max response (CRL-7250 [1]) -11.3% | outcome (HaCat [3]) | max response (KB-3-1) -18.5% | max response (NIH3T3 [2]) -0.907% | outcome (HACAT [4]) | Potency (MCC-13) | Potency (MCC-26) | Potency (MKL-1) | Potency (MKL-2) | Potency (UISO) | Potency (WaGa) | Potency (C33A) | Potency (CAOV3) | Potency (CASKI)

N[C@@H](Cc1ccc(N(CCCl)CCCl)cc1)C(=O)O
active: Potency (TAB165) 11.2 µM | Potency (W2) 6.75 µM | Potency (MKL-1) 2.66 µM and 2.96 µM | Potency (MKL-2) 1.33 µM and 469 nM | Potency (UISO) 13.3 µM and 13.2 µM | Potency (WaGa) 4.22 µM and 5.26 µM
inactive: max response (CRL-7250 [1]) -7.43% | max response (HaCat [3]) -1% | max response (KB-3-1) -3.99% and -10.4% | Potency (MCC-26) | Potency (C33A)

CC[C@@H](CO)NC(=O)[C@@H]1C=C2c3cccc4c3c(cn4C)C[C@H]2N(C)C1
active: Potency (MKL-1) 21.1 µM
inactive: max response (CRL-7250 [1]) 4.07% | outcome (HaCat [3]) | max response (KB-3-1) -9.77% | max response (NIH3T3 [2]) 2.49% | outcome (HACAT [4]) | Potency (MCC-13) | Potency (MCC-26) | Potency (C33A) | Potency (CAOV3) | Potency (CASKI)

CN1C[C@H](CNC(=O)OCc2ccccc2)C[C@@H]2c3cccc4c3c(cn4C)C[C@H]21
inactive: max response (HaCat [3]) -40.8% | max response (KB-3-1) -8.28% | Potency (MCC-13) | Potency (MCC-26) | Potency (C33A) | Potency (CASKI)
active: Potency (TAB165) 10 µM | Potency (W2) 4.78 µM

Cn1cc(C2=C(c3cn(C4CCN(Cc5ccccn5)CC4)c4ccccc34)C(=O)NC2=O)c2ccccc21
inactive: max response (CRL-7250 [1]) -3.19% and -9.47% | max response (HaCat [3]) -7.11% | max response (KB-3-1) 7.73% and 20.1% | outcome (NIH3T3 [2]) | Potency (MCC-13) | Potency (MCC-26) | Potency (MKL-1) | Potency (MKL-2) | outcome (NIH3T3 [6]) | Potency (UISO) | Potency (WaGa) | Potency (C33A) | Potency (CAOV3) | Potency (CASKI)

C[C@@H]1[C@@H](C(=O)C[C@H]2O[C@@H]3O[C@]4(C)CC[C@@H]5[C@H](C)CC[C@@H]([C@H]2C)[C@@]35OO4)O[C@@H]2O[C@]3(C)CC[C@H]4[C@H](C)CC[C@@H]1[C@@]24OO3
inactive: Potency (MCC-26)
active: Potency (CRL-7250 [1]) 4.18 µM | Potency (HaCat [3]) 5.26 µM | Potency (MKL-1) 14.8 µM | Potency (MKL-2) 0.662 µM | Potency (UISO) 372 nM | Potency (WaGa) 2.64 µM

COC(c1ccccc1)(c1ccccc1)[C@H](Oc1nc(C)cc(C)n1)C(=O)O
inactive: outcome (CRL-7250 [5])

CC(=O)[C@H]1CC[C@H]2[C@@H]3CC[C@H]4C[C@H](O)CC[C@]4(C)[C@H]3C(=O)C[C@]12C
inactive: Potency (TAB165) | Potency (W2) | max response (CRL-7250 [1]) -2.84% | max response (HaCat [3]) 0.502% | max response (KB-3-1) -4.21% | outcome (NIH3T3 [2]) | Potency (MCC-13) | Potency (MCC-26) | Potency (MKL-1) | Potency (MKL-2) | outcome (NIH3T3 [6]) | Potency (UISO) | Potency (WaGa) | Potency (C33A) | Potency (CAOV3) | Potency (CASKI)

O=c1oc2ccccc2c(O)c1C(CC(O)c1ccc(-c2ccc(Br)cc2)cc1)c1ccccc1 (centres undefined)
inactive: max response (CRL-7250 [1]) 0.6% | max response (HaCat [3]) 4.03% | max response (KB-3-1) 0.095% | max response (NIH3T3 [2]) 0.0262% | outcome (HEK293T) | Potency (MCC-13) | Potency (MCC-26) | Potency (MKL-1) | Potency (MKL-2) | Potency (UISO) | Potency (WaGa) | Potency (C33A) | Potency (CAOV3) | Potency (CASKI)

CC(c1cc2ccccc2s1)N(O)C(N)=O (centres undefined)
inactive: outcome (CRL-7250 [5])

COc1ccccc1N1CCNCC1
inactive: Potency (TAB165) | Potency (W2) | outcome (HaCat [3]) | max response (KB-3-1) -11% | max response (NIH3T3 [2]) -4.83% | outcome (HACAT [4]) | outcome (HEK293T) | Potency (MCC-13) | Potency (MCC-26) | Potency (MKL-1) | Potency (MKL-2) | Potency (UISO) | Potency (WaGa) | Potency (C33A) | Potency (CAOV3) | Potency (CASKI)

Nc1ccc(O)c(C(=O)O)c1
inactive: outcome (CRL-7250 [5])

C[C@]12CC[C@H]3[C@@H](CCC4=CC(=O)CC[C@@H]43)[C@@H]1CC[C@@H]2OC(=O)CCc1ccccc1
inactive: max response (CRL-7250 [1]) -4.34% | max response (HaCat [3]) 1.58% | max response (NIH3T3 [2]) -2.8% | Potency (MCC-13) | Potency (MCC-26) | Potency (MKL-1) | Potency (MKL-2) | Potency (UISO) | Potency (WaGa) | Potency (C33A) | Potency (CAOV3) | Potency (CASKI)

O=C1NCN(c2ccccc2)C12CCN(CC1COc3ccccc3O1)CC2 (centres undefined)
inactive: Potency (TAB165) | max response (CRL-7250 [1]) -15.4% | max response (HaCat [3]) 4.17% | max response (KB-3-1) -9.57% | max response (NIH3T3 [2]) -1.57% | Potency (MCC-13) | Potency (MCC-26) | Potency (MKL-1) | Potency (MKL-2) | Potency (UISO) | Potency (WaGa) | Potency (C33A) | Potency (CAOV3) | Potency (CASKI)

CC[C@@H](CO)NC(=O)[C@@H]1C=C2c3cccc4[nH]cc(c34)C[C@H]2N(C)C1
inactive: Potency (TAB165) | Potency (W2) | max response (CRL-7250 [1]) -1.45% | max response (HaCat [3]) -5.68% | max response (KB-3-1) 37.2% | max response (NIH3T3 [2]) -3.83% | Potency (MCC-13) | Potency (MCC-26) | Potency (MKL-1) | Potency (MKL-2) | Potency (UISO) | Potency (WaGa) | Potency (C33A) | Potency (CAOV3) | Potency (CASKI)

C[C@]12CCC(=O)C(O)=C1CC[C@@H]1[C@@H]2CC[C@]2(C)C(=O)CC[C@@H]12
inactive: max response (CRL-7250 [1]) -13.2% | max response (HaCat [3]) -15.5% | max response (KB-3-1) -15.7% | max response (NIH3T3 [2]) -5.78% | Potency (MCC-13) | Potency (MCC-26) | Potency (MKL-1) | Potency (MKL-2) | Potency (UISO) | Potency (WaGa) | Potency (C33A) | Potency (CAOV3) | Potency (CASKI)
